Legend:
Assay type in all cases: functional
[1] = molecular target: Solute carrier family 2, facilitated glucose transporter member 1 (Homo sapiens) (UniProt P11166); experiment: ST_JUDE_LEISH: Cytotoxicity at 2uM final concentration against transgenic Leishmania Mexicana promastigotes LmGLUT1 that are glucose transport deficient and complemented with the human glucose transporter GLUT1. Activity is measured by DNA content using SYBR green in vitro
[2] = molecular target: Hexose transporter 1 (Plasmodium falciparum) (UniProt O97467); experiment: ST_JUDE_LEISH: Cytotoxicity at 2uM final concentration against transgenic Leishmania Mexicana promastigotes LmPfHT that are glucose transport deficient and complemented with the Plasmodium falciparum hexose transporter. Activity is measured by DNA content using SYBR green in vitro
[3] = molecular target: Glucose transporter (Leishmania mexicana) (UniProt O61059); experiment: ST_JUDE_LEISH: Cytotoxicity at 2uM final concentration against transgenic Leishmania Mexicana promastigotes LmGT2 that are glucose transport deficient and complemented with the L. Mexicana glucose transporter 2. Activity is measured by DNA content using SYBR green in vitro

Chain of Solute carrier family 2, facilitated glucose transporter member 1 (Homo sapiens) (P11166 whole entry): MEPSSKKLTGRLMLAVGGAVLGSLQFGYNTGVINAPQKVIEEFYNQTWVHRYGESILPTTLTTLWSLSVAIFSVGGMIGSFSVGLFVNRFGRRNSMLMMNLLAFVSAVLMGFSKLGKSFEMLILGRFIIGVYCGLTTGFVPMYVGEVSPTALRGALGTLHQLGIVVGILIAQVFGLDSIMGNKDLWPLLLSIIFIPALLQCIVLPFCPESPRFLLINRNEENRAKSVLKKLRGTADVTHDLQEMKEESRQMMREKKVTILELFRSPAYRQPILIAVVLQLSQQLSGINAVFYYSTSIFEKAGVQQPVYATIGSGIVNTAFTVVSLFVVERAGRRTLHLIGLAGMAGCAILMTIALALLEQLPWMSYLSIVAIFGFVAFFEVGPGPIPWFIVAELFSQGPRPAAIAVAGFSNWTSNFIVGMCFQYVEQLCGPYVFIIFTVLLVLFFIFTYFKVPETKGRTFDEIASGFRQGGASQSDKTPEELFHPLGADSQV

Compound	inhibition [1] [%]	inhibition [2] [%]	inhibition [3] [%]
N=C(N)NN=CC(=O)Nc1ccc(Br)cc1	-1.7	-4.24	-1.29
Clc1ccccc1C=NN=c1cc[nH]c2ccccc12	3.99	5.58	5.41
Cc1cc(=NN=Cc2ccc(Cl)cc2)c2ccccc2[nH]1	4.28	6.86	3.97
CC(CNC(=O)C(c1cc2ccccc2o1)N1CCN(C(c2ccccc2)c2ccccc2)CC1)c1ccccc1 (centres undefined)	3.49	3.31	3.92
CN1CCCN(Cc2cccc(-c3ccc(NC(=O)c4ccc(Cl)cc4)cc3)c2)CC1	55.2	50.2	21.9
Cc1cc(CNCCCCCCCNCc2cccc([N+](=O)[O-])c2)ccc1O	2.48	1.23	-1.43
Cc1cc(N[C@@H](CC(C)C)C(=O)NCc2cccs2)nc(NCCc2ccccc2)n1	7.7	5.79	5.49
CN1CCN(c2nsc3ccc(-c4ccc(OCCN5CCCC5)cc4)cc23)CC1	13.2	11.4	9.39
Cc1cccc2nc(-c3cccc(-c4ccc(NC(=O)NCc5cccc(F)c5)cc4)c3)[nH]c12	-1.1	1.21	0.25
O=C(NC1CCN(Cc2ccsc2)CC1)c1ccc(-c2cccc(C(F)(F)F)c2)s1	8.18	9.07	0.59
c1cc(CN2CCCCC2)cc(OCCCNc2ccnc3ccccc23)c1	18	7.87	5.12
Cc1cc(N2CCN(C)CC2)nc2ccc(NC(=O)c3cccc(N(C)C)c3)cc12	7.09	7.99	10.2
COc1ccc(CN2CCC(NCc3cccc([N+](=O)[O-])c3)CC2)cc1	5.28	7.16	6.36
COc1cc(NC(=O)N2CCOC(CCN3CCC(c4ccccc4)CC3)(c3ccc(Cl)c(Cl)c3)C2)cc(OC)c1OC (centres undefined)	3.7	2.95	1.05
CCCN(CCC)CCCNc1ccc(C(=O)Nc2ccc(C)c(F)c2)cc1[N+](=O)[O-]	76.3	74.6	74
COc1cc2nc(N3CCC(c4ccccc4)CC3)nc(NCc3ccc(=O)[nH]c3)c2cc1OC	1.44	1.5	1.6
C=CCc1cc(Br)ccc1OCCCOc1c(C)nc(N)nc1N	73.6	76	57
c1ccc(Oc2ccc(Nc3ccnc4ccc(-c5ccccn5)cc34)cc2)cc1	2.62	4.16	3.02

— ChEMBL document CHEMBL3433997, “St. Jude Leishmania screening dataset” (2016)
